# According to PubChem BioAssay AID602433 (Southern Research Specialized Biocontainment Screening …, 2012):
# Results with a measured potency or affinity are listed apart. Inconclusive results are not listed. Unmarked numbers belong to inactive results. How the calls were made is not given here.
# Experiment: THP-1 cell cytotoxicity, cytotoxicity control, set 6 (AID 602433)
# Details: THP-1 cell viability, cytotoxicity CC50; series mostly up to 100 µM; viability: at the top concentration
row,SMILES,viability [%]
1,O=C(CSc1nc2c(c(=O)[nH]1)CCCC2)NC1CCCCC1,94.3
2,O=C(c1ccc(CNc2c(N3CCOCC3)c(=O)c2=O)cc1)N1CCN(c2ccccc2)CC1,92.5
3,COC(=O)C(Cc1ccccc1)NC(=O)CSc1nc2ccccc2c(=O)[nH]1 (stereo not drawn),81.6
4,O=C(NCc1ccc(C(=O)N2CCN(c3ccccc3)CC2)cc1)NC1CCCCC1,82.6
5,O=C(CSc1nc2c(c(=O)[nH]1)CCC2)NC1CCCCC1,98.8
6,O=C(c1ccc(CNc2c(N3CCCC3)c(=O)c2=O)cc1)N1CCN(c2ccccc2)CC1,99.7
7,CC(C)CCNC(=O)CSc1nc2c(c(=O)[nH]1)CCCCC2,96
8,O=C(c1ccc(CNc2c(N3CCCC3)c(=O)c2=O)cc1)N1CCC(c2ccccc2)CC1,99.5
